Results filed as inconclusive are left out. Activity calls are given as the source filed them. Unless noted, the call rests on the fitted dose curve; in most records, active means well fitted curve in the direction sought with a large enough effect in the repeat runs; inconclusive means weak or mixed curves; inactive means no such curve, though single readings can be large; an effect the other way counts as inactive or inconclusive.

Here are results for eight compounds from PubChem BioAssay (Tox21).

Experiment [1] can be described thus: qHTS assay to identify small molecule agonists of the vitamin D receptor (VDR) signaling pathway - cell viability counter screen (AID 743224). Further: series mostly up to about 63 µM; nearly all actives have a fitted effect of over 50% in size. The method, boiled down: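 VDR-bla cells were preincubated 4 h at 37C/5% CO2, then exposed to compounds for 16 h. After the 2 h room-temperature bla FRET read, CellTiter-Glo was added to the same wells and luminescence read after 30 min.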
On the technique in general: qHTS replaces the single test concentration by a dilution series.

A short description of experiment [2]: qHTS assay to identify small molecule antagonists of the vitamin D receptor (VDR) signaling pathway - cell viability counter screen (AID 743225). Further: nearly all actives have a fitted effect of over 50% in size. Further: potency means the concentration at half of the fitted maximal effect. The essentials: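 Compounds were pinned onto VDR-bla HEK 293T cells together with 1-alpha,25-dihydroxyvitamin D3 at 3 nM final. After 16 h at 37C and 5% CO2 plus the reporter readout, cell viability was measured by CellTiter-Glo luminescence (30 min, room temperature).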

The nature of experiment [3]: qHTS assay to identify small molecule agonists of the NFkB signaling pathway - cell viability counter screen (AID 1159515; calls by dose curve; further: nearly all actives have a fitted effect of over 55% in size; further: potency means the concentration at half of the fitted maximal effect). The method, boiled down: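 NFkB-bla ME-180 cells, 2,000/well, were plated overnight at 37 C, 5% CO2, then exposed to compounds in DMSO for 5 hr. After the bla FRET read, CellTiter-Glo was added to the same wells; luminescence was read after 30 min at room temperature.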

A short description of experiment [4]: qHTS assay to identify small molecule agonists of the endoplasmic reticulum stress response signaling pathway - cell viability counter screen (AID 1159517; calls by dose curve; further: nearly all actives have a fitted effect of over 50% in size; further: potency means the concentration at half of the fitted maximal effect). The method, boiled down:
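Cells, HeLa ESRE-bla; density, 1,500/well; dosing, 5 hr at 37 C, 5% CO2; readout, CellTiter-Glo luminescence after 30 min RT.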

A short description of experiment [5]: qHTS assay to identify small molecule antagonists of the retinoid-related orphan receptor gamma (ROR-gamma) signaling pathway - cell viability counter screen (AID 1159520). Further: nearly all actives have a fitted effect of over 50% in size. Further: potency means the concentration at half of the fitted maximal effect. The essentials:
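Cytotoxicity was read from cellular ATP (CellTiter-Glo luminescence) after 16 hr at 37 C with 1 uM doxycycline induction. The inducer was added 2 hr after compound transfer to Tet-on ROR gamma CHO cells.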

Experiment [6] concerns the target Nuclear receptor ROR-gamma (Homo sapiens) (UniProt P51449). Description: qHTS assay to identify small molecule antagonists of the retinoid-related orphan receptor gamma (ROR-gamma) signaling pathway (AID 1159521; further: nearly all actives have a fitted effect of over 50% in size; further: potency means the concentration at half of the fitted maximal effect). The method, boiled down:
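Test compounds were applied to Tet-on RORγ CHO cells 2 h ahead of doxycycline hyclate (1 uM final). Luciferase reporter activity was quantified by luminescence after 16 h at 37 C and 5% CO2.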

Experiment [7] in a line: qHTS assay to identify small molecule agonists of the AP-1 signaling pathway - cell viability counter screen (AID 1159525; calls by dose curve; further: nearly all actives have a fitted effect of over 55% in size; further: potency means the concentration at half of the fitted maximal effect). The method, boiled down: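 Luminescent ATP readout (Cell Titer Glo, 30 min RT), normalised to DMSO and tetra n-octyl ammonium bromide controls. Cells were ME-180 AP-1-bla in 0.5% dialyzed FBS Opti-MEM, with a 5 h, 37 °C compound exposure.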
Experiment [8] can be described thus: qHTS assay to identify small molecule agonists of the RXR signaling pathway - cell viability counter screen (AID 1159529). Further: nearly all actives have a fitted effect of over 50% in size. Further: potency means the concentration at half of the fitted maximal effect. The method, boiled down: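 Compounds dissolved in DMSO were pinned onto HEK 293T cells carrying a beta-lactamase reporter under RXR-alpha control and incubated 16 hr. Cytotoxicity was then quantified by CellTiter-Glo luminescence.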
The nature of experiment [9]: qHTS assay to identify small molecule antagonists of the estrogen related receptor (ERR) signaling pathway from Tox21 library - cell viability counter screen (AID 1224834). Further: nearly all actives have a fitted effect of over 30% in size. Further: potency means the concentration at half of the fitted maximal effect. The essentials: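 ERR reporter cells were plated 6 h before compound addition, then exposed to test compounds in DMSO for 17.5 h at 37 C. Viability was read as CellTiter-Fluor fluorescence after a 30-minute incubation at 37 C.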

Experiment [10] addresses Luciferin 4-monooxygenase (Photinus pyralis) (UniProt P08659). Description: qHTS assay to identify small molecule inhibitors of firefly luciferase (AID 1224835). Further: nearly all actives have a fitted effect of over 25% in size. Further: potency means the concentration at half of the fitted maximal effect. The essentials: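 Inhibition of purified Photinus luciferase is measured by luminescence. Substrate levels (D-luciferin, ATP) sit at their KM values. Each compound is tested in a concentration series.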
Experiment [11] is described as follows: qHTS assay to identify small molecule antagonists of the retinoic acid receptor (RAR) signaling pathway (AID 1159552; further: nearly all actives have a fitted effect of over 50% in size; further: potency means the concentration at half of the fitted maximal effect). The method, boiled down:
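Test chemicals and DMSO controls were pin-transferred onto C3RL4 cells a day after seeding; retinol (1 uM final) followed at once. Luminescent reporter output was quantified after 6 hr of co-incubation and 30 min with detection reagent.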

Experiment [12] can be described thus: qHTS assay to identify small molecule agonists of the AP-1 signaling pathway (AID 1159526; calls by dose curve).
The nature of experiment [13]: qHTS assay to identify small molecule antagonists of the retinoid acid receptor (RAR) signaling pathway - cell viability counter screen (AID 1159551). Further: nearly all actives have a fitted effect of over 35% in size. The essentials: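 C3RL4 cells were seeded overnight at 37 C, then treated with compounds plus 1 uM (final) retinol for 6 h at 37 C. Viability was read as ATP by CellTiter-Glo luminescence after 30 min at room temperature.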

Experiment [14] is described as follows: qHTS assay to identify small molecule agonists of the retinoic acid receptor (RAR) signaling pathway (AID 1159553). Further: potency means the concentration at half of the fitted maximal effect. The essentials: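 C3RL4 cells carrying a RARE luciferase reporter were plated overnight at 37 C, then exposed to compounds in DMSO for 6 hr at 37 C and 5% CO2. Luminescence was read 30 min after luciferase reagent addition at room temperature.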

The target of experiment [15] is Retinoic acid receptor RXR-alpha (Homo sapiens) (UniProt P19793). Description: qHTS assay to identify small molecule agonists of the RXR signaling pathway (AID 1159527; calls by dose curve; further: nearly all actives have a fitted effect of over 35% in size). The essentials:
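Using 9-cis retinoic acid as the reference agonist, chemicals were tested in HEK 293T cells […] for 16 hr; substrate loading lasted 2 hr at room temperature.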

Luciferin 4-monooxygenase (Photinus pyralis), sequence (P08659 whole entry, looked up): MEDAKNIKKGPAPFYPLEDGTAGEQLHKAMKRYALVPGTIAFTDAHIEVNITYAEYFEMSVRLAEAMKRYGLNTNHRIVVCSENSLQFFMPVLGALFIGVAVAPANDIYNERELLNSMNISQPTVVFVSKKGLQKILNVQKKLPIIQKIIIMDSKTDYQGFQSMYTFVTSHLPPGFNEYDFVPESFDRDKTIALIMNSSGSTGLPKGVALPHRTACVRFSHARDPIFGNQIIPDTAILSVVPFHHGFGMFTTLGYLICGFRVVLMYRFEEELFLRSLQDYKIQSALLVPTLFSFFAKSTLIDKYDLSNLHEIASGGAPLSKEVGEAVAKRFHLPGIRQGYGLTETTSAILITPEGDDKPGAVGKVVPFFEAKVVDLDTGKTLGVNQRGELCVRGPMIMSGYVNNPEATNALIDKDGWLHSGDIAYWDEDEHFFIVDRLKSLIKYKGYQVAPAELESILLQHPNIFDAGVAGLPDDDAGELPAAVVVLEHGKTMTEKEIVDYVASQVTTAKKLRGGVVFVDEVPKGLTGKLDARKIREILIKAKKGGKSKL
Retinoic acid receptor RXR-alpha (Homo sapiens), sequence (P19793 whole entry, looked up): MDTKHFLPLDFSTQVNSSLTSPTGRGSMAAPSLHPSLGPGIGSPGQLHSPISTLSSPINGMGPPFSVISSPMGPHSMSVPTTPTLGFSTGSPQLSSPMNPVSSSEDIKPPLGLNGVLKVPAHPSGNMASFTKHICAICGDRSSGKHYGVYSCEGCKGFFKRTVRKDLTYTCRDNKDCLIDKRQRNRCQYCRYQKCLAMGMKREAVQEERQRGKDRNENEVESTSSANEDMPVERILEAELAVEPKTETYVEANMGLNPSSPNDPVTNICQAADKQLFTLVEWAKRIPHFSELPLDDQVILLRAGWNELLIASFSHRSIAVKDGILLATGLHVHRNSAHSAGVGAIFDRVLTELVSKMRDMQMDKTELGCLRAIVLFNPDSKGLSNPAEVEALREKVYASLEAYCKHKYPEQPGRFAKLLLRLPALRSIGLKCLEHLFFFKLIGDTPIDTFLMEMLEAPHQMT

As for `COC(=O)C1=C(C)NC(C)=C(C(=O)OCCc2ccc(N3CCN(C(c4ccccc4)c4ccccc4)CC3)cc2)C1c1cccc([N+](=O)[O-])c1` (centres undefined), the Potency result in [1], in experiment [2], in experiment [3], in [4], in experiment [5] and in experiment [6] was “inactive” each time. The Potency entry in experiment [7], in experiment [8], in experiment [9] and in experiment [10] was “inactive” in each case.

With `Oc1cc2ccccc2c2ccccc12`, the Potency was 4.36 µM (active) in experiment [2]; 4.9 µM (active) in [3]; 11 µM (active) in experiment [4]; 17.2 µM (active) in experiment [5]; 12.2 µM (active) in [6]; 11 µM (active) in experiment [7]. For the same compound, the Potency in experiment [8] was 4.9 µM (active); in experiment [11], 13.7 µM (active); in [9], 8.63 µM (active); in experiment [10] it was 79.6 µM (active).

As for `CCOC(=O)/C=C(C)/C=C/C=C(C)/C=C/c1c(C)cc(OC)c(C)c1C`, the Potency result in experiment [1], in experiment [2], in experiment [3], in experiment [4], in [5] and in experiment [7] was “inactive” throughout. Besides, the Potency entry in experiment [12], in experiment [8], in experiment [13], in experiment [11], in [9] and in experiment [10] was “inactive” in each case. Further, in experiment [14], the Potency was 0.531 µM (active).

Regarding `CCC1OCC(COc2ccc(Oc3ccccc3)cc2)O1` (centres undefined), the Potency entry in experiment [2], in [3], in experiment [4], in experiment [5], in [6] and in experiment [7] was “inactive” throughout. The Potency result in experiment [13], in [11] and in experiment [9] was “inactive” throughout. Moreover, the Potency in [14] is 3.44 µM (active); in [10], 17.8 µM (active).

Turning to `CC(=O)SC[C@@H](Cc1ccccc1)C(=O)NCC(=O)OCc1ccccc1`, the Potency result in experiment [1], in [2], in experiment [3], in experiment [4], in experiment [5] and in [7] was “inactive” throughout. Further, the Potency result in [12], in experiment [15], in experiment [8], in experiment [13], in [11] and in [14] was “inactive” in each case. Further, the Potency result in [9] and in [10] was “inactive” throughout.

As to `CC(C)OC(=O)c1cc2c(OCC(O)CNC(C)(C)C)cccc2[nH]1` (centres undefined), the Potency entry in [1], in [2], in [3], in experiment [4], in experiment [5] and in [7] was “inactive” each time. The Potency result in [12], in [8], in experiment [13], in experiment [11], in [14] and in [9] was “inactive” throughout. Besides, the Potency entry in experiment [10] was “inactive”.

For `CC(C)(C)c1ccc(C(=O)CCCN2CCC(OC(c3ccccc3)c3ccccc3)CC2)cc1`, the Potency in experiment [3] was 23.9 µM (active); in experiment [4], 23.9 µM (active); in experiment [5], 21.1 µM (active); in [6] it was 11.9 µM (active); in experiment [7] it was 15.1 µM (active); in experiment [8], 15.1 µM (active). Besides, the results for the Potency in experiment [11] and in [9] were 26.6 µM (active) and 23.7 µM (active), respectively.

With `NNc1nc(-c2ccc([N+](=O)[O-])cc2)cs1`, the Potency result in [3], in [4], in [7], in experiment [8] and in experiment [11] was “inactive” throughout. The Potency in [5] was 30.6 µM (active); in experiment [6] it was 10.9 µM (active); in experiment [14] it was 54.5 µM (active); in experiment [9], 6.86 µM (active); in [10] it was 31.7 µM (active).
